Test results taken from PubChem BioAssay AID2629 (Broad Institute, 2010).
In all, about 320,000 compounds went through this assay and about 1,900 (0.59%) were called active. No stated cut-off is given here; in the data, active means inhibition mostly above about 10% (no sharp cut-off); inactive means mostly below about 6.7%. The full list was thinned out, with actives kept by preference.

What follows are molecules tested against Protein LANA1 (Human herpesvirus 8 type P (isolate GK18)) (UniProt Q9QR71) (assay: blockers of LANA interaction with H2A/H2B – biochemical, FP readout, HTS, primary screen (AID 2629)). Details: cell-free LANA-H2A/H2B peptide, fluorescence polarization, active compounds read high, concentration not given here.
Protein LANA1 (Human herpesvirus 8 type P (isolate GK18)), sequence (Q9QR71 whole entry, looked up): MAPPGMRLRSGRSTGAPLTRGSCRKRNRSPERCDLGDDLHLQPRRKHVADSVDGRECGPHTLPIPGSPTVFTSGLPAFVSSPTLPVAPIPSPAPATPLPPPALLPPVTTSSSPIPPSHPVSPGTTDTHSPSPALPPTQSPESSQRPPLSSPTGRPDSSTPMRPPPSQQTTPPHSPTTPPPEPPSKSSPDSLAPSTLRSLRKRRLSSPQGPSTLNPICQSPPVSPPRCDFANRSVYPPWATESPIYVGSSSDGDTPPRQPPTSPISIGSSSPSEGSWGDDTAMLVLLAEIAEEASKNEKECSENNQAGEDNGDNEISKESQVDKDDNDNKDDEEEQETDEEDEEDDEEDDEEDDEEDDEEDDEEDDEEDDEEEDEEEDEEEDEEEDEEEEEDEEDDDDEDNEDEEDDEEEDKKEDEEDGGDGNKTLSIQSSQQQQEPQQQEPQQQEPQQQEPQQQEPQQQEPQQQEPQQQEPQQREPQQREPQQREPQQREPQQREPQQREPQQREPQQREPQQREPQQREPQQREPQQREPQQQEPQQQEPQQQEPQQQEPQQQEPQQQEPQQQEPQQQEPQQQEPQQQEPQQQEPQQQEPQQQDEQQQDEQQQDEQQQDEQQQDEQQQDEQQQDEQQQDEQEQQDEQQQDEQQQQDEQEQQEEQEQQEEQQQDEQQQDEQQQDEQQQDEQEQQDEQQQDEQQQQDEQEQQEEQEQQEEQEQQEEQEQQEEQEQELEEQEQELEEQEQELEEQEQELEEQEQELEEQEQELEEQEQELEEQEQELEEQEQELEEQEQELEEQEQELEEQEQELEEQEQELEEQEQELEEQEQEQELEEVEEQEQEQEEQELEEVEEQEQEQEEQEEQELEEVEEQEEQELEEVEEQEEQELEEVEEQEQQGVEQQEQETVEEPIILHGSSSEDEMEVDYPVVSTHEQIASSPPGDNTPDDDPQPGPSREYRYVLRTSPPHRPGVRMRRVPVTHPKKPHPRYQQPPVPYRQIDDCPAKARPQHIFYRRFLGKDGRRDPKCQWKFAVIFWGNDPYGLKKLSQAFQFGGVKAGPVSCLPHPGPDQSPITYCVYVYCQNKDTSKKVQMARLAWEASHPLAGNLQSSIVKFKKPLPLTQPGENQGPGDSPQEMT

inhibition, inactive:
Cc1ccccc1-n1nc(C)c2cc(C(=O)NC3CC3)sc21 0.464%
Cc1cc(NC(=O)CN2C(=O)NC(CC(C)C)C2=O)no1 (stereo not drawn) -2.81%
COCCNc1ncnc2c1nc1n2CCCC1 3%
CC(=O)Nc1ccc(S(=O)(=O)NNC(=O)CCc2ccccc2)cc1 -3.72%
c1ccc2cc(CCCc3cc4ccccc4cn3)ncc2c1 2.17%
FC(F)(F)c1nnc2c3ccccc3c(Cl)nn12 8.62%
CC(=O)c1sc(N/N=C/c2ccc(C(C)C)cc2)nc1C 2.17%
COc1cc(NC(=O)c2ccccc2)c(OC)cc1NC(=O)Cc1ccccc1 -1.39%
Cc1ccc(S(=O)(=O)NC(C(=O)N2CCOCCOCCOCCOCC2)c2ccccc2)cc1 (stereo not drawn) -3.32%
N/C(=N\c1nc2ccccc2o1)NC(=O)C(Cc1ccccc1)N1C(=O)c2ccccc2C1=O (stereo not drawn) -0.102%
CCC(=O)Nc1nnc(S(=O)(=O)N2CCCc3ccccc32)s1 3.1%
COc1ccc(C(=O)NC2CC2)cc1OC1CCN(C/C=C/c2ccccc2)CC1 5.63%
COc1ccc(NC(=O)CSc2nc(SC)ns2)c(OC)c1 0.787%
Cc1ccc2c(c1)-c1c(ssc1=S)C(C)(C)N2C(=O)CN1C(=O)c2ccccc2C1=O -1.1%
O=C(CS(=O)(=O)c1cn(Cc2ccc(Cl)cc2)c2ccccc12)N1CCOCC1 0.389%
CCCCSCCCNC(=O)C1CCC(CNS(=O)(=O)c2ccc(NC(C)=O)cc2)CC1 (stereo not drawn) -3.44%
O=C(/C=C/c1ccc([N+](=O)[O-])cc1)NCCSCc1ccco1 5.42%
COC(=O)[C@H](C(C)C)n1c(C)c(C(C)=O)c(C(C)=O)c1C -3.34%
O=C(CN1CCN(c2ncccn2)CC1)Nc1ccccc1C(F)(F)F 0.982%
O=C(NCc1ccco1)/C(=C\c1cccc([N+](=O)[O-])c1)NC(=O)c1ccco1 -1.25%
CSCC[C@H](NC(=O)N1CCn2c1nc1ccccc12)C(=O)NC1CCCCC1 -4.45%
CN1CCN(S(=O)(=O)c2ccc(Nc3ccc(F)cc3)nc2)CC1 3.84%
C[N+](C)(C)CCNC(=O)c1cc[n+](Cc2ccccc2)c(/C=N/O)c1 -2.86%
C=CCN(c1ccc(Cl)cc1)S(=O)(=O)c1cccc(C(=O)OCC(=O)N(C)C)c1 -2.64%
O=C(NCCc1ccc(F)cc1)c1ccc2nccnc2c1 7.1%
Nc1ccn(CC(=O)N2CCN(c3ccccn3)CC2)c(=O)n1 0.94%
C=CCc1cccc2cc(C(=O)OCC)c(=O)oc12 -5.34%
CCOc1ccc(S(=O)(=O)N(CC(=O)O)c2ccccc2)cc1 18.5%
O=C(O)CC(CC(=O)N1CCOCC1)c1ccccc1 (stereo not drawn) 4.19%
NC(=O)CN1CCCC1c1ccc2c(c1)OCCO2 (stereo not drawn) 2.74%
COc1ccccc1NC(=O)COC(=O)CNC(=O)C1CCCCC1 2.31%
Cc1ccc(S(=O)(=O)N2CCC(Oc3ccc(-n4cnnn4)cc3)CC2)cc1 -4.09%
CC(C)c1ccc(Nc2nnc(SCC(=O)c3nnc(-c4ccccc4)o3)s2)cc1 -16.3%
CC(=O)COc1ccc2c(-c3ccccc3)cc(=O)oc2c1 4.47%
CCc1c(C)nc2ncnn2c1N1CCC(C(=O)NCc2ccc3c(c2)OCO3)CC1 0.84%
O=C(CSc1nnc(-c2ccccc2O)o1)NC1CCCCC1 3.2%
CCC(=O)N(C)C(c1ccccc1Cl)c1nnnn1-c1c(C)cccc1C (stereo not drawn) -0.0342%
Cc1ccc2c(c1)N(C(=O)CCC(=O)NCc1cccnc1)CCO2 -4.82%
Oc1ccccc1CNc1ncc(Br)cc1Br -2.38%
C[N+](C)(CCCCCC[N+](C)(C)CCCN1C(=O)c2cccc3cccc(c23)C1=O)CCCN1C(=O)c2cccc3cccc(c23)C1=O 0.475%
Cc1ncoc1C(=O)N1CCCC(C(=O)c2ccc3c4c(cccc24)CC3)C1 (stereo not drawn) 1.25%
Cc1cccn2c(=O)c(/C=C(\C#N)S(=O)(=O)c3ccc(Cl)cc3)c(N3CCC(C(N)=O)CC3)nc12 -0.0722%
CCCc1cc(=O)[nH]c(SCC(=O)c2c(N)n(CC(C)C)c(=O)n(C)c2=O)n1 -3.84%
CCCCc1cc2c(s1)CCCC/C2=N/O -0.97%
COc1ccc(C(=O)/C=C/c2cccnc2)c(OC)c1 0.568%
COc1ccccc1Oc1ccc(S(=O)(=O)Nc2cccnc2)cc1 2.24%
COc1cc(N2C(=O)c3ccccc3C2=O)c(Cl)cc1C(=O)OCC(=O)N1CCOCC1 2.7%
O=C(Nc1ccncc1)c1ccc(Cl)c([N+](=O)[O-])c1 -1.98%
O=C(CN1C(=O)NC2(CCCC2)C1=O)Nc1cc(C(F)(F)F)ccc1N1CCOCC1 -2.08%
CCn1c(SCC(=O)NNC(=O)c2ccc(OC)cc2)nnc1C(C)C -0.104%
Cc1ccc(NS(=O)(=O)c2ccc(C(C)C)cc2)cc1S(=O)(=O)N1CCOCC1 -10.5%
O=C(NCc1cccs1)C1CCN(S(=O)(=O)c2ccc3c(c2)OCCO3)CC1 -3.5%
CCCCCCCCCCOC(=O)Cn1c(COc2cccc(OC)c2)[n+](C)c2ccccc21 6.12%
FC(F)Oc1ccccc1C1CC(c2ccc(Br)s2)Nc2ncnn21 (stereo not drawn) 2.23%
COc1ccc(C(=O)NC(=S)N2CCCCC2c2cccnc2)cc1OC (stereo not drawn) -0.0544%
CCOC(=O)N1CCN(C(=O)Cn2cnc3ccccc3c2=O)CC1 3%
O=C(OCC(=O)N1CCOCC1)c1ccc2ccccc2c1 -0.101%
C=CC[C@@H](CC(=O)N[C@H](CO)Cc1ccccc1)C(=O)N[C@@H](COC(=O)[C@@H](CC=C)Cc1ccc(F)cc1)Cc1c[nH]c2ccccc12 -2.42%
O=C(CN1CCc2ccccc2C1)Nc1cccc(S(=O)(=O)N2CCOCC2)c1 2.86%
O=C(Nc1ccccc1F)c1ccc2c(c1)OCO2 -1.38%
O=C(Nc1cccc(F)c1)NC1CCCCCCC1 0.578%
Cc1cc(C)c(C)c(S(=O)(=O)N[C@@H](C)C(=O)OC(C)C(=O)NC(N)=O)c1C (stereo partly drawn) 0.241%
CCOC(=O)N1CCN(CC(=O)Nc2ccc(F)cc2)CC1 -4.74%
CC(C(=O)N1CCc2ccccc21)N(C)CC(=O)Nc1ccc(F)cc1 (stereo not drawn) 4.45%
CCOc1ccc(C2=CC(c3ccccc3)n3ncnc3N2)cc1 (stereo not drawn) -0.926%
CC(C)Cn1c(N)c(C(=O)COC(=O)CN2C(=O)C3CC=CCC3C2=O)c(=O)n(C)c1=O (stereo not drawn) -0.106%
CCS(=O)(=O)n1nc(-c2ccccc2)nc1SCc1ccccc1 0.944%
CCOC(=O)C(NS(=O)(=O)c1ccc(C)cc1)(C(F)(F)F)P(=O)(OCC(C)C)OCC(C)C (stereo not drawn) -0.856%
Cc1cccn2c(=O)c(/C=C(\C#N)C(N)=O)c(N3CCCCCC3)nc12 6.27%
COc1ccc(C2C(C(C)=O)=C(O)C(=O)N2Cc2cccnc2)cc1 (stereo not drawn) 0.519%
COc1ccccc1C(=O)N1CCNC(=O)C1CC(=O)Nc1ccc(Cl)cc1 (stereo not drawn) -4.24%
CC(C)(C)C1CCC(OC(=O)CCC(=O)Nc2ccccc2)CC1 (stereo not drawn) -3.13%
COc1ccc(F)cc1C(=O)C1CCCN(C(=O)CCc2ccccn2)C1 (stereo not drawn) -0.521%
CC1CCCN(S(=O)(=O)c2ccc(-c3ccc(=O)[nH]n3)o2)C1 (stereo not drawn) 5.98%
FC(F)(F)c1cnc(Oc2ccccc2-c2nnc(-c3ccc(Cl)cc3)o2)c(Cl)c1 0.331%

inhibition, active:
CC(C)(C)n1c(=O)[nH]c2c(c1=O)CCC2 23.6%
C=CCC[C@H](Cc1ccc(F)cc1)C(=O)OC[C@@H](Cc1c[nH]c2ccccc12)NC(=O)[C@H](CC=C)CC(=O)N[C@H](CO)Cc1ccccc1 145%
Brc1ccc(C2=CC(c3ccco3)n3ncnc3N2)cc1 (stereo not drawn) 35%
C/C(CC(=O)Nc1cccc(F)c1)=N\NC(=O)C(=O)NC1CCCCC1 15.3%
Cc1ccc(C(=O)COC(=O)c2cccc(N3C(=O)c4c(C)nc5ccccc5c4C3=O)c2)cc1C 14.6%
CCN1CCN(C2CCCCC2NS(=O)(=O)c2ccc(Cl)cc2)CC1 (stereo not drawn) 16.2%
CCOC(=O)c1[nH]c2ccc(OC)cc2c1NC(=O)CCN1CCN(Cc2ccccc2)CC1 38.6%
Cc1nn(C)cc1N1C(=O)c2cccc3c(N)ccc(c23)C1=O 101%
Cc1cc(Nc2ccccc2)nc(N)n1 85.1%
CCCCCCCCCCOC(=O)Cn1c(COc2ccc(C)cc2)[n+](C)c2ccccc21 15.8%
O=C(Nc1nnc(-c2ccccc2)o1)c1cc(-c2cccs2)nc2ccccc12 14.9%
COC(=O)c1ccc(SCc2ccccc2)nc1 60.3%
CCN1C(=O)C(=O)N(CC(=O)Nc2cc(C)ccc2C)C1=O 65.4%
COc1ccc(NC(=O)CCCN2C(=O)C(c3ccccc3)Oc3cccnc32)cc1 (stereo not drawn) 12.5%
COc1ccc(S(=O)(=O)Nc2cccnc2)c(Cl)c1Cl 12.6%
CN(C)C(=O)Cn1c(=O)n(S(=O)(=O)c2ccccc2)c2ccccc21 14%
CCOc1cc(C(=O)OCC(=O)Nc2cccc(C)c2)ccc1OCC(=O)N1CCOCC1 25.3%
CC(=O)c1nnn(-c2ccc(Cl)cc2C#N)c1C 10.1%
